Compound activity (PubChem BioAssay)
Only some compounds are listed: those with a hit (about 3.9% of all), similar ones and a draw of the others.
TPT1 inhibitor: inhibitors of Candida albicans tRNA 2'-phosphotransferase TPT1. recombinant caTPT1, FP RNA substrate dephosphorylation. hit rate 0.81% among 300,000. AID 1962. inhibition, % at 5 µM;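 active means inhibition above the mean of all tested compounds plus 3 SD, set per screening campaign, cut at about 24% in these data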
SKKanGAS inh: blocks kanamycin growth of S. pyogenes SKKanGAS strain; BacTiter-Glo, 6 h; inhibition, % at 7.5 µM; hit rate 1.3% among 300,000; AID 1662;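 active means mean replicate score, as percent of positive control median, at least 50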;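 further: strain carries kanamycin resistance gene driven by streptokinase promoter and grows in 40 µg/ml kanamycin; loss of luminescence reflects streptokinase promoter inhibition or plain growth inhibition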
Rtt109 Vps75: blocks Candida albicans Rtt109/Vps75 acetyltransferase activity | Q5AAJ8 | purified Rtt109/Vps75, ThioGlo CoA-SH fluorescence, 4 h | inhibition, % at 34.9 µM | hit rate 0.16% among 330,000;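 active means inhibition of at least 50% in every replicate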
Target sequence (Q5AAJ8 whole entry, looked up): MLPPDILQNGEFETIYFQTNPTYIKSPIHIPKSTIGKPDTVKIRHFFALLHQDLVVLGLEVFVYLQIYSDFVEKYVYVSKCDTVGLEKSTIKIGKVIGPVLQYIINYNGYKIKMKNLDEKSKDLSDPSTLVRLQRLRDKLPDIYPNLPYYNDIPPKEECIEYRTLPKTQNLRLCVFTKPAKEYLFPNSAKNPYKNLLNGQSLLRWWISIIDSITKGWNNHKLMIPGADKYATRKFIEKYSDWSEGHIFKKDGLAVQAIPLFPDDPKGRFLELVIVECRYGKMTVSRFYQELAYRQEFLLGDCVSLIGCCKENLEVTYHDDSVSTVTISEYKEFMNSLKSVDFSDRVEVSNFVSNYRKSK
WT yeast gro inh: growth inhibition of WT yeast, mitochondrial fusion screen; inhibition, % at 10 µM; hit rate 2.1% among 190,000; mitochondrial fusion phenotypic screen, WT strain; in the data active means inhibition above about 58%; tested in S. cerevisiae
PHOSPHO1 block: PHOSPHO1 (human) inhibition; recombinant PHOSPHO1, absorbance phosphatase assay; hit rate 1.1% among 290,000; inhibition, % at 13.3 µM; in the data active means inhibition above about 60%
Platelet DG rel: modulates dense granule release in human platelets. human platelet-rich plasma, SFLLRN dense granule ATP release, luminescence. inhibition, %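 (compounds screened at 7.5 µM in platelet-rich plasma)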. hit rate 0.22% among 300,000;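 active means mean replicate score, as percent of positive control, at or above 50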
Numbers stand for hits; - = inactive; . = no result given.

SMILES	TPT1 inhibitor	SKKanGAS inh	Rtt109 Vps75	WT yeast gro inh	PHOSPHO1 block	Platelet DG rel
COc1ccc(Nc2nc(-c3sc(N)nc3C)cs2)cc1	-	-	-	-	68	-
c1ccc2c(c1)nc(NCc1ccc3c(c1)OCO3)n2CCN1CCOCC1	-	-	-	-	-	-
O=C(COc1coc(CN2CCc3ccccc32)cc1=O)Nc1cccc(F)c1	-	-	-	.	.	-
O=C(Nc1nnc(-c2ccccc2)o1)c1nc2ccccc2s1	-	92.1	-	-	-	-
CC(=O)Nc1sc(N/N=C/c2ccccc2)nc1-c1ccc(C)cc1	-	-	-	.	-	-
O=C1C(=O)N(c2ccccn2)C(c2cccc([N+](=O)[O-])c2)/C1=C(/O)c1ccc(Br)cc1 (centres undefined)	-	-	-	.	-	-
COc1ccc(-c2c(-c3cc(OC)cc(OC)c3)n(C)c3ccc(-c4ccc(N(C)C)nc4)cc23)cc1	.	.	-	.	.	.
O=C(COc1ccc(Cl)cc1)NC1=NN(c2ccccc2)C(=O)C1	-	62	-	-	-	-
S=c1[nH]nc(CSc2nc3ccccc3s2)n1Cc1ccccc1	-	-	-	-	98	-
CN=c1scc(-c2cccs2)n1/N=C/c1ccc(O)c(O)c1O	-	-	-	-	-	60
Cc1ccc(S(=O)(=O)N(C)C)cc1NC(=O)CSc1nc2ncc(Cl)cc2[nH]1	.	.	-	.	.	.
O=[N+]([O-])c1cccnc1N1CCC(c2cc(-c3ccc(Cl)cc3Cl)n[nH]2)CC1	-	80	-	65	-	-
CC1CCN(c2ccccc2NC(=O)c2cc([N+](=O)[O-])ccc2N2CCOCC2)CC1	-	-	53.6	.	.	-
CCOC(=O)C1=C(C)NC(=S)N(C(C)=O)C1c1ccc(Cl)cc1 (centres undefined)	-	-	63	-	-	-
Cc1cc(C)c(S(=O)(=O)/N=C2/C=C(SCC(=O)O)C(=O)c3ccccc32)cc1C	.	.	-	66	-	.
CCCC(C(=O)NCCC(C)C)N(Cc1ccccc1Cl)C(=O)c1snc(C(N)=O)c1N (centres undefined)	-	-	-	.	-	-
COc1ccc(/C=C2/SC(=O)N(NS(=O)(=O)c3ccccc3)C2=S)cc1OC	-	-	78.9	-	-	-
CN(C(=S)Nc1ccc(SC(F)F)cc1)c1ccc(O)cc1	-	-	-	87	-	-
Cc1ccccc1OCC(=O)NCC(=O)OCC(=O)c1ccc([N+](=O)[O-])cc1	-	-	130.0	.	-	-
Cc1ccccc1-n1c(-c2ccoc2C)n[nH]c1=S	-	-	-	-	-	-
O=C(Nc1ccccn1)c1cc(-c2cccc(Cl)c2)nc2ccccc12	-	-	-	65.0	-	-
CNc1nc2c3ccccc3n(C(C)=O)c2s1	-	-	-	-	-	50.0
CC1=NN(c2ccccc2)C(=O)/C1=C/c1c(O)n(-c2ccc(F)c(Cl)c2)[nH]c1=O	-	72	.	-	-	-
CCCCC(O)(c1ccc(F)cc1)C(CN1CCOCC1)c1ccc(Cl)cc1 (centres undefined)	-	-	-	.	-	-
COc1ccc(C2CC(=O)c3sc(N)nc3C2)cc1 (centres undefined)	-	-	-	-	-	-
SMILES	TPT1 inhibitor	SKKanGAS inh	Rtt109 Vps75	WT yeast gro inh	PHOSPHO1 block	Platelet DG rel
CCC(C)[C@H](NC(=O)N1CC(=O)Nc2ccccc21)C(=O)N1CCC(C(=O)O)CC1 (some centres undefined)	-	-	-	.	-	-
O=C(CSc1n[nH]c(-c2ccncc2)n1)c1ccccc1	-	-	-	-	-	-
COc1ccc(OC)c(-c2cc(C3CCN(c4ncccc4[N+](=O)[O-])CC3)[nH]n2)c1	-	57	-	-	-	-
CCCCN(c1nc2ccccc2nc1Cl)S(=O)(=O)c1ccc(C)cc1	-	-	-	.	-	-
CN(Cc1ccccc1)C(=O)c1cccc(NC(=O)Cc2ccc(NC(=O)C3CCN(C(=O)C4CC4)CC3)cc2)c1	.	.	-	.	.	.
CCn1c(=O)c(C(C)=O)c(O)c2ccccc21	-	-	-	-	-	-
CCN(CC(=O)Nc1ccccc1C(F)(F)F)C(=O)CN1C(=O)NC(C)(c2ccc3ccccc3c2)C1=O (centres undefined)	.	.	-	.	.	.
O=C(COC(=O)/C=C/c1cccc(Br)c1)NC1CCCCCC1	.	.	-	.	.	.
Cn1c(Cc2ccccc2)nnc1SCC(=O)c1ccc(Br)s1	-	-	-	63	-	-
Cc1cccc(NC(c2ccc(C)s2)c2ccc3ccc(C)nc3c2O)n1 (centres undefined)	-	76.7	-	-	-	-
CCN(CC)CCn1c(=S)[nH]c2cc(Cl)ccc2c1=O	-	-	-	-	94	-
COc1ccc(OC)c(C2CC(=O)N3CN(c4cccc(Cl)c4C)CSC3=C2C#N)c1 (centres undefined)	-	-	-	-	93	-
Cc1nc(C)c(-c2csc(Nc3ccccn3)n2)s1	-	-	-	.	-	-
Cc1noc(/C=C/N(C)C)c1S(=O)(=O)N(C)Cc1ccc(F)cc1	-	-	-	.	-	-
O=C(c1cccc(N2C(=O)C3C4C=CC(C4)C3C2=O)c1)N1CCN(c2ccccc2F)CC1 (centres undefined)	-	-	-	.	-	-
S=C(NCCc1ccccc1)NCCc1ccccc1	-	-	-	62.5	-	-
CC(OC(=O)Cc1c[nH]c2ccccc12)C(=O)c1ccccc1 (centres undefined)	.	.	-	.	.	.
COC(=O)c1ccc2c(c1)c(-c1ccccc1)c(-c1ccccc1)n2C	.	.	-	.	.	.
O=C1CCN(Cc2ccc([N+](=O)[O-])cc2)CCN1[C@H](CO)c1ccccc1	-	-	-	.	-	-
Cc1ccc(NC(=O)c2sc3ncn(CC(=O)N4CCOCC4)c(=O)c3c2C)c(Br)c1	-	-	-	.	-	-
O=[N+]([O-])c1cccc(-c2n[nH]c(=S)n2Cc2ccccc2)c1	-	-	-	-	-	-
CCCCCN1C=CC(=C2C(=O)c3ccccc3C2=O)C=C1	-	-	-	58	-	-
Cc1ccc(C2C(C(=O)c3cc4ccccc4o3)=C(O)C(=O)N2c2cc(C)on2)cc1 (centres undefined)	-	59	-	.	-	-
O=C(NC1CCCC1)C(c1ccccn1)N(C(=O)c1csnn1)c1ccccc1Cl (centres undefined)	-	-	-	.	-	-
CC(=O)Nc1ccc(NC(=O)C2CC(=O)N(Cc3ccco3)C2)cc1 (centres undefined)	.	.	-	.	.	.
CCN(CC(O)Cn1c2ccccc2c2ccccc21)S(=O)(=O)c1ccc(F)cc1 (centres undefined)	-	.	-	65.4	-	-
CC1(c2ccccc2)NC(=O)N(CC(=O)N(CC(=O)Nc2ccccc2C(F)(F)F)Cc2ccco2)C1=O (centres undefined)	.	.	-	.	.	.
O=[N+]([O-])c1cc(C=Nc2cccc3c(O)cccc23)ccc1Cl	-	-	.	.	-	-
Fc1ccc(-c2nnc(NC3=NCCCCC3)o2)cc1	-	-	-	-	-	63.9
